Results filed as inconclusive are left out. Calls of active or inactive are those of the source. The call rests on the fitted dose curve; in most records, active means well fitted cell-killing curve with a large enough effect; inconclusive means small, poorly fitted or top-dose-only effect, or effect the other way, or another doubt; inactive means no such curve, though single readings can be large or run the other way.
Assay: Identifying Small Molecule Inhibitors of Pancreatic Cancer Stem Cells (A2780, Spheroid) (AID 1259357);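 further: spheroids pre-formed over 14 days in stem cell medium on hydrogel; compound exposure lasted 48 h before the ATP luminescence read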;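 on viability (percent of control): 100% = DMSO treated cells and 0% = wells without cells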
Conditions: Potency: A2780 spheroid viability; series mostly up to 46.1 µM; viability (percent of control): at the top concentration
From the text: Progenitor-like cancer cells, often referred to as cancer stem cells (CSC), are believed to be the drivers of therapeutic resistance and rapid recurrence. CSCs are postulated to reside in specific niches characterized by low oxygen tension, limited nutrient supply, and high redox load. Selectively targeting CSC, alone or in combination with cytotoxic agents, as a means to produce durable remissions is an appealing concept. Modeling these cells in in vitro setting is an important step in finding new therapies and/or targets. Multiple reports highlight that forcing cells in culture into 3-dimensionaly architectures (spheroids) re-establishes key progenitor-like transcriptional signatures. Pancreatic cancer is among the diseases with the most dismal outlook which is driven, largely, by recurance following front-line therapies. […] In hopes of deriving new insight into the targeting of these pancreatic CSCs we examined three established pancreatic cancer cell lines in cytotoxicity assays versus a collection of approved and investigational drugs. Importantly, we screened these lines as traditional monolayer (2D) and spheroid (3D) formats to gain an appreciation of agents with differential activity.
Multicellular tumor spheroids from Panc1, MiaPaCa-2, and the primary low-passage tissue culture line SB.06 were seeded in stem cell media (SCM) in nonadherent 6-well plates coated with hydrogel (Corning Life Sciences, Chelmsford, Mass) and pancreatic spheres generated for 14 days before screening. Cells were seeded into 1536-well solid-bottom white tissue culture treated Greiner Bio One Plates (789173-F) using a MultiDrop Combi (Thermofisher Scientific) dispenser and a small sterile cassette. One column was media alone to be used as a :"no cells" control. The plates were then covered with sterilized stainless steel gasketed lids from Kalypsys. After allowing cells to attach for 4 hours, 23 nL of test compound or control (negative control DMSO and positive control 9.2 uM Bortezomib-final) were added from a 1536-well polypropylene compound source plate to each well using a 1536 head pin tool from Kalypsys. Cells were then incubated for 48 hours at 37C, 95% relative humidity and 5% CO2. After 48 hours, plates were removed from the incubator and 3 uL of CellTiter-Glo (Promega) was added using an Aurora Flying Reagent Dispenser Bioraptor. Plates were incubated at room temperature for 10 minutes prior to reading the luminescence on the Viewlux (PerkinElmer). The relative luciferase units are used to calculate the percent activity using the activity of DMSO in the cells and no cells columns for normalization of no inhibition and full inhibition respectively.
Potency means the concentration at half of the fitted maximal effect.

Row | SMILES | viability (percent of control) | Potency
1 | COc1ccc(COc2cc3oc(=O)c4cc(C(C)O)ccc4c3cc2OC)cc1 (stereo not drawn) | 113% (inactive) | –
2 | Cc1csc(NC(=O)c2sc3nc4c(c(C(F)(F)F)c3c2N)CCC4)n1 | 101% (inactive) | –
3 | COc1cc(F)c(F)c(Nc2ccc(I)cc2F)c1NS(=O)(=O)C1(C[C@H](O)CO)CC1 | 97.6% (inactive) | –
4 | O=C(C=Cc1ccc(/C=C/C(=O)Nc2ccc(C3=NCCN3)cc2)cc1)Nc1ccc(C2=NCCN2)cc1 | 100% (inactive) | –
5 | Nc1nc2[nH]cc(CCc3ccc(C(=O)N[C@@H](CCC(=O)O)C(=O)O)cc3)c2c(=O)[nH]1 | 113% (inactive) | –
6 | C[C@@H]1C[C@H]2[C@@H]3CCC4=CC(=O)C=C[C@]4(C)C3(F)[C@@H](O)C[C@]2(C)[C@@]1(O)C(=O)CO (stereo partly drawn) | 86.4% (inactive) | –
7 | CN[C@@H](C)C(=O)N[C@H]1CCCC[C@H]2CC[C@@H](C(=O)N[C@@H](c3ccccc3)c3cn(CCCCc4ccc(CCCCn5cc([C@@H](NC(=O)[C@@H]6CC[C@@H]7CCCC[C@H](NC(=O)[C@H](C)NC)C(=O)N76)c6ccccc6)nn5)cc4)nn3)N2C1=O | 42.6% (inactive) | –
8 | CCC(C)n1ncn(-c2ccc(N3CCN(c4ccc(OC[C@H]5CO[C@](Cn6cncn6)(c6ccc(Cl)cc6Cl)O5)cc4)CC3)cc2)c1=O (stereo partly drawn) | – | 4.69 µM (active)
9 | CCCS(=O)(=O)Nc1ccc(F)c(C(=O)c2c[nH]c3ncc(Cl)cc23)c1F | 84.3% (inactive) | –
10 | O=C(C1CC1)N1CC[C@@H](Cn2c(-c3ccc(-c4ccc5occc5c4)cc3)nc3cnccc32)C1 | – | 0.469 µM (active)
11 | Cc1oncc1C(=O)Nc1ccc(C(F)(F)F)cc1 | 99.6% (inactive) | –
12 | COCCNCCCn1c(C(=O)CF)c(-c2ccc(C)cc2)c2c(N)ncnc21 | 111% (inactive) | –
13 | CCOc1ccc(Cc2cc([C@@H]3O[C@H](CO)[C@@H](O)[C@H](O)[C@@H]3O)ccc2Cl)cc1 | 80.8% (inactive) | –
14 | CNC(=O)c1ccc(N2C(=S)N(c3ccc(C#N)c(C(F)(F)F)c3)C(=O)C2(C)C)cc1F | – | 0.166 µM (active)
15 | Oc1cccc(-c2nc(N3CCOCC3)c3oc4ncccc4c3n2)c1 | – | 0.833 µM (active)
16 | COc1ccc(-c2c(-c3ccc(O)cc3O)n[nH]c2C)cc1 | 93.1% (inactive) | –
17 | CN(C)c1ccc(Nc2nc(N)n(C(=O)c3c(F)cccc3F)n2)cc1 | – | 18.7 µM (active)

Row | SMILES | viability (percent of control) | Potency
18 | S=C(NCc1ccc2c(c1)OCO2)N1CCN(c2ncnc3c2oc2ccccc23)CC1 | – | 16.6 µM (active)
19 | CCCc1nc2c(C)cc(-c3nc4ccccc4n3C)cc2n1Cc1ccc(-c2ccccc2C(=O)O)cc1 | 129% (inactive) | –
20 | O=C(Nc1cccnc1)N1CCC(Cc2cccc(Oc3ccc(C(F)(F)F)cn3)c2)CC1 | – | 18.7 µM (active)
21 | CCC(=O)N[C@H]1CC[C@H](C(=O)N(C)c2ccc(-c3nc4ccccc4o3)cc2)C1 | – | 14.8 µM (active)
22 | C[C@]12CCC(=O)C=C1CC[C@@H]1[C@@H]2[C@@H](O)C[C@@]2(C)[C@H]1CC[C@]2(O)C(=O)CO | 82.9% (inactive) | –
23 | O=c1ncn2nc(Sc3ccc(F)cc3F)ccc2c1-c1c(Cl)cccc1Cl | – | 14.8 µM (active)
24 | CCCCCCCc1ccc(CCc2cccc(O)c2C(=O)O)cc1 | 135% (inactive) | –
25 | Cc1cc2c(F)c(Oc3ncnn4cc(OC[C@@H](C)O)c(C)c34)ccc2[nH]1 | 86.1% (inactive) | –
26 | Cc1cc(SCc2sc(-c3ccc(C(F)(F)F)cc3)nc2C)ccc1OCC(=O)O | 91.4% (inactive) | –
27 | COc1ccc(-c2ccc3c(N4CCOC[C@H]4C)nc(N4CCOC[C@H]4C)nc3n2)cc1CO | – | 0.0187 µM (active)
28 | CS(=O)(=O)Oc1ccc2c(NC(N)=O)c(C(=O)c3ccc(Cl)cc3Cl)oc2c1 | – | 11.8 µM (active)
29 | N#Cc1ccc(C(c2ccc(C#N)cc2)n2cncn2)cc1 | 133% (inactive) | –
30 | COc1ccc2c3n(c(=NC(=O)c4cccnc4)nc2c1OC)CCN3 | – | 3.32 µM (active)
31 | Cc1n[nH]c(C)c1Cc1sc2c(c1C(=O)N1C[C@H](O)CO1)c(=O)n(C)c(=O)n2CC(C)C | 132% (inactive) | –
32 | O=C1CCCC2=C1C(c1[nH]ncc1Cl)N=C(Nc1nc3ccccc3o1)N2 (stereo not drawn) | 121% (inactive) | –
33 | O=C(O)c1ccc(-c2c[nH]c3ccc(-c4ccccc4)cc23)cc1C1CCCC1 | 69.2% (inactive) | –

Source: PubChem BioAssay (NCATS)
